Compound activity: PubChem, National Center for Advancing Translational Sciences (NCATS)
Pf growth 48h: Primary qHTS for delayed death inhibitors of the malarial parasite plastid, 48 hour incubation. AID 504832, 2011. P. falciparum luciferase growth in erythrocytes, 48 h. Potency, µM (series often up to 28.7 µM), actives largely listed as inhibitors. 310,000 tested, 5.9% active
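Firefly luciferase activity from engineered P. falciparum reports growth; inhibitors lower the luminescent signal. Cultures contained 2% hematocrit erythrocytes at 0.1% final parasitemia.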
Pf growth 96h: Primary qHTS for delayed death inhibitors of the malarial parasite plastid, 96 hour incubation. P. falciparum luciferase reporter growth, 96 h. Potency, µM (series often up to 28.7 µM), most hits filed as inhibitors. 320,000 tested, 6.9% active
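Two-generation exposure (96 h) targets delayed-death phenotype. Reporter parasites carrying integrated firefly luciferase, in red cells at 2% hematocrit and 0.05% parasitemia final, kept at 37 C, 5% CO2; luminescence loss indicates inhibition.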
SARS PLP yeast: qHTS of Yeast-based Assay for SARS-CoV PLP; Potency, µM (highest dose often 32.9 µM), hits mostly activators; AID 485353, 2010; S. cerevisiae expressing SARS-CoV PLpro, growth rescue; 330,000 tested, 0.19% active; calls by dose curve; further: nearly all actives have a fitted effect of over 55% in size
Sm TGR inh: qHTS Assay for the Inhibitors of Schistosoma Mansoni Peroxiredoxins. AID 485364, 2010. 360,000 tested, 3% active. Potency, µM (titrated, usually from 114 µM), most hits filed as inhibitors. purified TGR, DTNB reduction, TNB absorbance 405 nm. Schistosoma mansoni thioredoxin glutathione reductase (TGR), Q962Y6; further: nearly all actives have a fitted effect of over 60% in size
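TGR 20 nM + NADPH 100 uM (dispensed conc.), cpd preinc 15 min RT; start with NADPH (500 uM addition) then DTNB (15 mM addition). Kinetic TNB absorbance, 405 nm filter. Four-parameter Hill fit across titration.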
Numbers stand for hits; n = inactive; u = inconclusive; x = not tested or not shown; [ ] = another dose, or the depositor's remark. In the library only some 12% were active in any assay of this set; here they are far more common. Unless noted, the call rests on the fitted dose curve; in most records, active means well fitted curve in the direction sought with a large enough effect; inconclusive means small, poorly fitted or top-dose-only effect, or another doubt; inactive means no such curve, though single readings can be large; an effect the other way counts as inactive or inconclusive.

SMILES	Pf growth 48h	Pf growth 96h	SARS PLP yeast	Sm TGR inh
O=C(c1sccc1-c1ccccc1)N1CCN(S(=O)(=O)c2ccccc2F)CC1	n	n	n	n
Cc1nn(-c2ccccc2)c2c1C1(C(=O)N3c4c(cccc41)C(C)CC3(C)C)C(C#N)=C(N)O2 (stereo unspecified)	u	x	n	u
COC(=O)c1[nH]c2ccc(Br)cc2c1NC(=O)CN1CCCCC1CCO (stereo unspecified)	u	5.2µM	n	u
CN1N=C2c3ccccc3CCC2C1c1ccc(F)cc1 (stereo unspecified)	1.3µM	1.7µM	n	n
CCC1CN(C(=O)N2CCC(C(=O)N(C)Cc3ccccc3)CC2)c2ccccc2O1 (stereo unspecified)	x	x	x	n
CN(CC(=O)Nc1cccc(F)c1)C(=O)c1ccccc1OCCOc1ccccc1	u	u	n	n
COc1ccccc1CNC(=O)C(NS(=O)(=O)c1ccc2c(c1)CCN2C(C)=O)C(C)C (stereo unspecified)	x	x	x	n
O=c1ccc(-c2nc3ccccc3n2Cc2ccc(Cl)cc2)c[nH]1	5.86µM	9.28µM	n	n
COc1cccc(N2CCN(CC(=O)N3CCN(S(=O)(=O)c4ccc(Cl)cc4)CC3)CC2)c1	u	u	n	n
COc1ccc2c(c1)CCc1c(C(=O)N3CC4(C)CC3CC(C)(C)C4)noc1-2 (stereo unspecified)	15µM	u	n	u
COc1ccccc1OCC(=O)Nc1ccncc1	n	0.52µM	n	n
COc1ccc(S(=O)(=O)N(CC(=O)Nc2ccc(C)cc2)c2ccc(C)cc2)cc1OC	x	x	x	n
Cc1cc(C)c(S(=O)(=O)NCc2nc3nc(C)cc(C)n3n2)c(C)c1	n	12µM	n	n
COC(=O)C1=C(C)N(Cc2ccccc2)C(=NCC(C)C)N[C@H]1c1cccc(C(F)(F)F)c1	x	x	n	x
Cc1cc(CNC(=S)Nc2cccc(Cl)c2Cl)nn1C	n	n	n	12.6µM
CC(/C=C/C=C/c1ccccc1)=N\NC(=O)c1cccnc1	n	u	n	u
N#Cc1ccccc1N1CCN(C(=O)c2ccc(NC(=O)c3ccc(Br)o3)cc2)CC1	u	u	n	28.2µM
Cc1c(NC(=O)CN(c2ccccc2)S(=O)(=O)c2ccc(F)cc2)c(=O)n(-c2ccccc2)n1C	n	n	x	n
COc1ccc2cc(CNc3ccc(C)cc3)c(=O)n(CC(=O)Nc3cccc(Cl)c3C)c2c1	x	x	x	n
COC(=O)[C@@]1(Cc2ccc(OC)cc2)[C@H]2c3cc(C(=O)N4CCCC4)n(Cc4ccc(OC)c(OC)c4)c3C[C@H]2CN1C(=O)c1ccccc1	u	1.5µM	n	n
CCOc1ccc(Br)cc1S(=O)(=O)NC1CCCC1	u	8.28µM	n	n
O=C(Nc1cccnc1)c1cc(-c2ccc(Br)cc2)nc2ccccc12	u	n	n	n
O=C(N1CCOCC1)N1CCN(c2nc(-c3ccc(F)cc3)cs2)CC1	n	7.4µM	n	n
Cc1c(NC(=O)c2ccc(-c3ccc([N+](=O)[O-])cc3Cl)o2)c(=O)n(-c2ccccc2)n1C	n	9.3µM	n	n
Cc1c(O)ccc2cc(S(=O)(=O)c3ccccc3)c(=O)oc12	n[0.00184 µM]	12µM	n	n
SMILES	Pf growth 48h	Pf growth 96h	SARS PLP yeast	Sm TGR inh
CCCCn1nc(C(=O)Nc2ccccc2N2CCCC2)c2ccccc2c1=O	u	u	n	n
O=C(C1=C(O)C(=O)N(c2ncccn2)C1c1cccc(Cl)c1)c1ccco1 (stereo unspecified)	n	n	x	44.7µM
CC1CCN(c2nc3ccccc3nc2C(C#N)C(=O)OC2CCCCC2)CC1 (stereo unspecified)	n	u	n	n
Cc1cc(C)n2nc(CC(=O)NCc3ccccc3Cl)nc2n1	n	3.3µM	n	n
COc1ccc(Cn2c(C)nc([N+](=O)[O-])c2SCC(=O)O)cc1[N+](=O)[O-]	n	n	n	35.5µM
COC(=O)COc1cccc(NC(=O)C(c2ccccc2)c2ccccc2)c1	n	u	n	n
Cc1cc2c(cc1S(=O)(=O)NCc1ccc(F)cc1)n(C)c(=O)c(=O)n2C	x	x	x	n
Cc1nc2sc3c(c2c(=O)o1)CC(C)(C)OC3	n	15µM	n	n
O=C1Nc2ccc(S(=O)(=O)NCc3ccccn3)c3cccc1c23	x	10.4µM	n	n
Fc1ccc2[nH]c3c(N4CCc5ccccc5C4)ncnc3c2c1	2.9µM	1.9µM	n	n
Cc1ccc(-n2ncc3c(=O)n(CC(=O)N(C(C)C)C(C)C)cnc32)cc1	n	13µM	n	n
